# Results reported in ChEMBL document CHEMBL1157539, “Thousands of chemical starting points for antimalarial lead identification” (Nature, 2010).
# Assays:
# Assay type in all cases: functional
# Plasmodium falciparum [1] = test: GSK_TCMDC: Inhibition of Plasmodium falciparum 3D7 in whole red blood cells, using parasite LDH activity as an index of growth. Test compounds present at 2uM
# Plasmodium falciparum [2] = test: GSK_TCMDC: Inhibition of Plasmodium falciparum Dd2 in whole red blood cells, using parasite LDH activity as an index of growth. Test compounds present at 2uM
# HepG2 = test: GSK_TCMDC: Percent inhibition of human HepG2 cell line. Test compounds present at 10uM.
SMILES,Inhibition (Plasmodium falciparum [1]) [%],Inhibition (Plasmodium falciparum [2]) [%],Inhibition (HepG2) [%]
CC1(C)C(=O)Nc2ccc3c(c21)CC1SC(=O)NN=C31 (stereo not given),96,92,6
COc1ccc(Cl)cc1-c1nc(C(=O)NCCN2CCCCC2)c(C(C)C)s1.O=C(O)C(F)(F)F,100,37,14
COc1ccc2c(OC)ccc(CNCCCCCCNCc3ccc(OC)c4ccc(OC)cc34)c2c1.CS(=O)(=O)O,100,98,100
COc1ccc2ncc(F)c(CCN3CC(O)C(CNCc4ccc5oc(=O)ccc5c4)C3)c2n1.Cl (stereo not given),89,6,18
COc1cccc(C(=O)Nc2ccc(S(=O)(=O)c3cc4c(cc3OC)CCN(C)CC4)cc2)c1,86,3,0
CCN(CC)CCN(Cc1ccc(-c2ccc(C(F)(F)F)cc2)cc1)C(=O)CN1C(CCc2cccc(F)c2F)=NS(=O)(=O)c2ccccc21,100,49,36
Cc1noc(-c2ccc3c(c2)CCN(CCC2CCC(NC(=O)/C=C/c4ccc(F)cc4)CC2)CC3)n1.Cl (stereo not given),91,39,44
CN1C(C)(C)CC(NC(=O)c2ccc(-c3nc4cc(Cl)ccc4[nH]3)cc2)CC1(C)C,99,36,23
Cc1noc(C)c1C(=O)N1CCCC(c2[nH]c3c(C)cccc3c2-c2ccncc2)C1.Cl (stereo not given),100,100,16
CC(C)(C)c1cc(NC2CC2)nc(-c2ccccn2)n1,94,79,7
